From PubChem BioAssay (Tox21)
Records with an inconclusive call do not appear. More than one record can exist for a structure, and the calls need not agree. Activity calls are given as the source filed them. Unless noted, calls follow the shape of the dose curve; as a rule, active = well fitted curve in the direction sought with a large enough effect in the repeat runs; inconclusive = weak or mixed curves; inactive = no such curve, though single readings can be large; an effect the other way counts as inactive or inconclusive.

Legend:
[1] = qHTS assay to identify small molecule antagonists of the glucocorticoid receptor (GR) signaling pathway - cell viability counter screen (AID 720693); also: nearly all actives have a fitted effect of over 55% in size; also: potency is read from the fitted curve at half-maximal effect
[2] = qHTS assay for identifying genotoxic compounds that show differential cytotoxicity against isogenic chicken DT40 cell lines with known DNA damage response pathways - Rev3 mutant cell line (AID 743014); also: nearly all actives have a fitted effect of over 55% in size; also: potency is read from the fitted curve at half-maximal effect
[3] = qHTS assay to identify small molecule antagonists of the androgen receptor (AR) signaling pathway - cell viability counter screen (AID 743033; also: nearly all actives have a fitted effect of over 45% in size; also: potency is read from the fitted curve at half-maximal effect)
[4] = biological target: Androgen receptor (Homo sapiens) (UniProt P10275); experiment: qHTS assay to identify small molecule agonists of the androgen receptor (AR) signaling pathway using the MDA cell line (AID 743040; also: nearly all actives have a fitted effect of over 20% in size; also: potency is read from the fitted curve at half-maximal effect)
Androgen receptor (Homo sapiens), sequence (P10275 whole entry, looked up): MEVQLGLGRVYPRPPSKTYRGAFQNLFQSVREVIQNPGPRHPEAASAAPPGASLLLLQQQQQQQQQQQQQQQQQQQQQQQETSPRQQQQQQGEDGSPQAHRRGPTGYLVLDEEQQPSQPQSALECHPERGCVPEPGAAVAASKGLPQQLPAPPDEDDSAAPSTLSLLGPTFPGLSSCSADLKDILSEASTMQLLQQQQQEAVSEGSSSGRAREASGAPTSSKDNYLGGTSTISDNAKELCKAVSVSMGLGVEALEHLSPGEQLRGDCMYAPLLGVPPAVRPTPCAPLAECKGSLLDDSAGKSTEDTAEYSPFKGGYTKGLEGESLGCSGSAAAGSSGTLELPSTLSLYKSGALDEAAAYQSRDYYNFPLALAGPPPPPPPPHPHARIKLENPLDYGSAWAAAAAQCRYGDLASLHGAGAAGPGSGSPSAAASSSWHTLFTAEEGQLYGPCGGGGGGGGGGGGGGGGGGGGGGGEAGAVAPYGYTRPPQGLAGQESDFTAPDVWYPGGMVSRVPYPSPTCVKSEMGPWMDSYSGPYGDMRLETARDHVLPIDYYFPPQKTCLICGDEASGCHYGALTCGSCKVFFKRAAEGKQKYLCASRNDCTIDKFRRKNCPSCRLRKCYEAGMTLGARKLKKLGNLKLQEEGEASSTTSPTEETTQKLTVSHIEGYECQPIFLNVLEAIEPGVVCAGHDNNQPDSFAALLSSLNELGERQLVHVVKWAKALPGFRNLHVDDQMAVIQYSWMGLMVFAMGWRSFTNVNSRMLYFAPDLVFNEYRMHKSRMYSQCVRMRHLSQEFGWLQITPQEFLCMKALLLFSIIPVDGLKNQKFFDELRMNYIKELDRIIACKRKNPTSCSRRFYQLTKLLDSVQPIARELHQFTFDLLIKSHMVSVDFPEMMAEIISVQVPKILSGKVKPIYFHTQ
In short: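 Stable MMTV-luciferase reporter in MDA-kb2 cells; note the promoter carries GR as well as AR response elements. 16 h compound treatment, 37C, 0% CO2; ONE-Glo luminescence endpoint.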

[5] = qHTS assay to identify small molecule antagonists of the androgen receptor (AR) signaling pathway using the MDA cell line - cell viability counter screen (AID 743041; also: nearly all actives have a fitted effect of over 45% in size; also: potency is read from the fitted curve at half-maximal effect)
In short: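 Using the breast carcinoma line MDA-kb2 AR-luc, test chemicals were co-incubated with R1881 for 16 h; CellTiter-Fluor reagent, added at 15.5 h, provided a fluorescence measure of live cells.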

[6] = biological target: Androgen receptor (Homo sapiens) (UniProt P10275); experiment: qHTS assay to identify small molecule antagonists of the androgen receptor (AR) signaling pathway using the MDA cell line (AID 743042; also: nearly all actives have a fitted effect of over 55% in size; also: potency is read from the fitted curve at half-maximal effect)
In short: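 Antagonist mode: compounds plus R1881 agonist added to MDA-kb2 AR-luc cells, incubated 16 h at 37C. Luciferase reporter luminescence quantified, with multiplexed CellTiter-Fluor readout for cell viability.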

[7] = qHTS assay for identifying genotoxic compounds that show differential cytotoxicity against isogenic chicken DT40 cell lines with known DNA damage response pathways - wild type cell line (AID 743012); also: nearly all actives have a fitted effect of over 60% in size; also: potency is read from the fitted curve at half-maximal effect
In short: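 Viability by ATP luminescence (CellTiter-Glo, 30 min RT) after 40 h compound treatment at 37 C/5% CO2, using 300 parental DNA repair-proficient DT40 cells per well.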

[8] = qHTS assay for identifying genotoxic compounds that show differential cytotoxicity against isogenic chicken DT40 cell lines with known DNA damage response pathways - Rad54/Ku70 mutant cell line (AID 743015); also: nearly all actives have a fitted effect of over 60% in size; also: potency is read from the fitted curve at half-maximal effect
[9] = biological target: Androgen receptor (Homo sapiens) (UniProt P10275); experiment: qHTS assay to identify small molecule antagonists of the androgen receptor (AR) signaling pathway (AID 743035; active = well fitted inhibition curve with a large enough effect in the signal ratio in the repeat runs, not every such curve was filed as active; the % refers to the signal ratio)
In short: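 Antagonist mode: AR-bla HEK293 cells co-treated with test compounds and agonist R1881 for 16 h at 37C, 5% CO2. Beta-lactamase activity read as FRET fluorescence after 2 h room-temperature substrate loading.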

[10] = biological target: Androgen receptor (Homo sapiens) (UniProt P10275); experiment: qHTS assay to identify small molecule agonists of the androgen receptor (AR) signaling pathway (AID 743036; active = well fitted activation curve with a large enough effect in the signal ratio in the repeat runs, with a control signal flat, not every such curve was filed as active; the % refers to the signal ratio)
In short: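 Activation was read as beta-lactamase FRET signal from LiveBLAzer B/G substrate, added for 2 h at room temperature. Before that, GeneBLAzer AR-UAS-bla GripTite (HEK293) cells had 16 h compound exposure at 37C.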

Measured: Potency
% is scaled to controls: 0 for no effect and ±100 for the full control effect.

O=C(c1ccc(F)cc1)C1CCN(CCn2c(=O)[nH]c3ccccc3c2=O)CC1
inactive: [1] | [2] | [3] | [4] | [5] | [6]

O=C(O)c1cc(O)c2c(c1)C(=O)c1cccc(O)c1C2=O
inactive: [1] | [7] | [8] | [5]

O=C(Nc1ccc(Oc2ccc(Cl)cc2)c(Cl)c1)c1cc(I)cc(I)c1O
inactive: [2] | [8] | [3] | [5]
active: [1] 6.01 µM

CCN1/C(=C/C=C/c2sc3ccccc3[n+]2CC)Sc2ccccc21
active: [1] 21.3 µM | [7] 0.0266 µM | [3] 3.01 µM | [5] 0.75 µM

CC1=NC(C)OC1C (stereo unspecified)
inactive: [1] | [8] | [4] | [5]

CCCCN1C(=O)[C@@H]([C@H](O)C2CCCCC2)NC(=O)C12CCN(Cc1ccc(Oc3ccc(C(=O)O)cc3)cc1)CC2
inactive: [1] | [5]
active: [7] 61.1 µM | [8] 15.4 µM

CCN(C(=O)N(CC)c1ccccc1)c1ccccc1
inactive: [1] | [3] | [5]

CCC1OCC(COc2ccc(Oc3ccccc3)cc2)O1 (stereo unspecified)
inactive: [1] | [2] | [3] | [5]

Oc1cc2ccccc2c2ccccc12
inactive: [4]
active: [1] 17.4 µM | [7] 1.22 µM | [3] 9.77 µM | [5] 27.3 µM | [6] 13.7 µM

COc1cc(-c2ccc(N=C=O)c(OC)c2)ccc1N=C=O
inactive: [1] | [7] | [3] | [5]

CCCCN(CCCC)C(=O)N(CCCC)CCCC
inactive: [1] | [2] | [3] | [5]

C[n+]1ccn(Cc2ccccc2)c1
inactive: [1] | [7] | [3] | [5]

CC(C)=CCOc1ccc(/C=C/C(=O)c2ccc(OCC=C(C)C)cc2OCC(=O)O)cc1
inactive: [1] | [7] | [3] | [4] | [5] | [6]

C/C=C(\C)C(=O)OCc1ccccc1
inactive: [1] | [3] | [5]

O=C(c1ccc(O)cc1O)c1ccc(O)cc1O
inactive: [1] | [7] | [3] | [4] | [5]

C[C@@H]1C[C@H]2[C@@H]3CCC4=CC(=O)C=C[C@]4(C)[C@@]3(Cl)[C@@H](O)C[C@]2(C)[C@@]1(OC(=O)c1ccco1)C(=O)CCl
active: [7] 12.7 µM | [4] 0.0009 µM
inactive: [1] | [5] | [6]

OCCCCCCCCCCCCBr
active: [2] 3.92 µM
inactive: [1] | [5]

CN(C)c1ccc(C2(c3ccc(N(C)C)cc3)OC(=O)c3cc(N(C)C)ccc32)cc1
inactive: [1] | [3] | [9] | [4] | [5] | [6]
active: [8] 15.3 µM

NC(=NCCCCCCN=C(N)/N=C(\N)Nc1ccc(Cl)cc1)/N=C(\N)Nc1ccc(Cl)cc1
inactive: [5]
active: [1] 21.3 µM [middle of 5 runs] | [2] 15.3 µM [middle of 5 runs] | [8] 17.1 µM [middle of 5 runs]

CC(C)C(C)(C)C(C)(C)C(C)(C)S
inactive: [1] | [7] | [4] | [5] | [6]

N/C(=N\N=C\c1ccc(Cl)cc1)N/N=C/c1ccc(Cl)cc1
inactive: [1] | [7] | [8] | [5]

O=c1cccccc1O
inactive: [1] | [5]
active: [8] 55.5 µM | [3] 44.5 µM

O=c1[nH]cnc2nc[nH]c12
inactive: [1] | [2] | [8] | [3] | [5]

CCOc1ccc2nc3cc(N)ccc3c(N)c2c1
active: [2] 26.6 µM | [8] 26.6 µM
inactive: [1] | [3] | [5]

CCC(Cl)C(Cl)C(Cl)CC(Cl)C(Cl)C(C)Cl (stereo unspecified)
inactive: [1] | [3] | [5]
active: [2] 54.5 µM | [8] 54.5 µM

Clc1ccc2n[nH]nc2c1
inactive: [1] | [7] | [5]

O=C(NOCC1CC1)c1ccc(F)c(F)c1Nc1ccc(I)cc1Cl
inactive: [4] | [5]
active: [1] 23.9 µM | [7] 29.8 µM

CCCCCCCCOC(=O)c1ccc(O)cc1
active: [8] 60.9 µM
inactive: [1] | [3] | [5]

Cc1cc(=O)oc2cc(N(C)C)ccc12
inactive: [1] | [3]
active: [2] 54.5 µM

CCN(C(=O)c1cc(C)cc(OC[C@H](C)Nc2ccncc2)c1)C(C)C
active: [7] 19.1 µM | [8] 17 µM
inactive: [1] | [5]

CCc1oc2ccccc2c1C(=O)c1cc(Br)c(O)c(Br)c1
inactive: [4] | [5] | [6]
active: [1] 13.4 µM

CCCCCOC(=O)CCCC
inactive: [1] | [7] | [8] | [5]

NC(=O)N1C(=O)C(C(=O)c2cc(Cl)cs2)c2cc(F)c(Cl)cc21 (stereo unspecified)
inactive: [3] | [4] | [6]
active: [1] 38.9 µM | [8] 61.1 µM

CN(C/C=C/C#CC(C)(C)C)Cc1cccc2ccccc12
inactive: [1] | [2] | [3] | [5]

Oc1ccc2c(c1)-c1ccccc1C2
inactive: [1] | [10] | [4] | [5] | [6]

C=C(C)C(=O)OCC[N+](C)(C)C
inactive: [1] | [9] | [10] | [4] | [5] | [6]

O=Cc1cc(O)ccc1Br
inactive: [1] | [3] | [5]

CC(C)(C)CC(C)(C)c1ccc(O)c(Cc2ccc(Cl)cc2Cl)c1
inactive: [3] | [9] | [4] | [5] | [6]
active: [1] 10.7 µM | [7] 26.6 µM

ON=C1CCCC1
inactive: [7] | [2] | [8] | [9] | [10] | [4] | [5] | [6]

Cc1ccc(O)c(C(C)(C)C)c1
active: [2] 13.7 µM | [8] 15.3 µM | [3] 15.5 µM
27.3 µM (active) and inactive: [7]
